Fluor 339 460 – intrinsic fluorescence of library compounds, ex339/em460 – biochemical, MLSMR library, data from DPM-DC assay, artefact control, profiling panel. compound autofluorescence, ex339/em460 nm, NADH buffer; active compounds read high; 1 = no-compound wells, NADH background. fluorescence fold increase at 10 µM. 65,000 compounds, 5.5% hits;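 active = at 10 µM, mean starting fluorescence two-fold or more over control wells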;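 also: signal is the first read of a kinetic run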
Spn PMK inh – S. pneumoniae PMK inhibitors, primary screen, biochemical, mevalonate pathway, pilot trial included; inhibition, % at 10 µM; AID 539, 2006; phosphomevalonate kinase (Streptococcus pneumoniae D39); purified PMK, PK/LDH-coupled NADH absorbance 340 nm; 65,000 compounds, 0.49% hits;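 active = top-ranked compounds by inhibition in the single 10 µM screen, taking a fixed number of the strongest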
NADH coupling – inhibitors of PK/LDH coupling enzymes, profiling panel, artefact control, biochemical, MLSMR library | coupled PK/LDH NADH assays, four targets | IC50, µM (highest dose often 10 µM) | 65,000 compounds, 0.02% hits;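 active = single-dose screening hits from any of four coupled enzyme assays that gave an IC50 when retested across doses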;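 also: the DPM-DC format reads NADH fluorescence rather than 340 nm absorbance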
MK inhibit – S. pneumoniae MK inhibitors, primary screen, biochemical, PK/LDH-coupled NADH absorbance | mevalonate kinase [Streptococcus pneumoniae D39] | purified MK, PK/LDH-coupled NADH absorbance 340 nm | inhibition, % at 10 µM | 65,000 compounds, 0.48% hits;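 active = ranked among the strongest by inhibition in the single 10 µM screen, a fixed top-ranked set picked for dose follow-up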
Abs 340nm – compound light absorbance at 340 nm, profiling panel, artefact control, biochemical, MLSMR library, data from PS, PMK, MK assays | compound absorbance at 340 nm, fold over control | fold change at 10 µM | 65,000 tested, under 10 active;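 active = at 10 µM dose, initial 340 nm absorbance at least 2 fold that of control wells; inactive = change under 2 fold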;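 also: initial absorbance extrapolated from kinetic A340 decline of NADH oxidation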
Spn DPM-DC inh – S. pneumoniae DPM-DC inhibitors, primary screen, biochemical, PK/LDH-coupled NADH fluorescence. purified DPM-DC. calls only at 10 µM. 65,000 compounds, 0.49% hits. AID 556, 2006;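 active = the 320 compounds with the highest percent inhibition in the single-dose primary screen, excluding strongly autofluorescent ones, cut at about 32% in these data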;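 also: kinetic rate of NADH fluorescence loss reporting ADP formed by the decarboxylase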
Large screens that a line does not name were inactive; [ ] = another dose, or the depositor's remark. The list is not random: actives were taken first. Their share in the collection is about 6.8%.

Cc1ccccc1Cn1cc(NC(=O)c2cc3nc(-c4ccco4)cc(C(F)(F)F)n3n2)cn1	Fluor 339 460 3, Spn DPM-DC inh active
COCCCNC(=O)c1ccc(N2CCCC2)c(NS(=O)(=O)c2ccc(C)cc2)c1	Spn PMK inh 25.0
COc1cc2c(cc1OC)C(C(=O)Nc1ccc3c(c1)OCCO3)C(c1cccnc1)N(C)C2=O (configuration not stated)	none
O=C(COC(=O)c1cc(-c2ccco2)nc2ccccc12)NCc1ccc2c(c1)OCO2	Fluor 339 460 2.1 (not shown: Spn DPM-DC inh)
O=C1NC(c2ccccn2)Nc2sc3c(c21)CCC3 (configuration not stated)	none
CCCCN(C(=O)NC(=O)Nc1ccccc1OC)S(C)(=O)=O	none
Cc1nn(-c2ccccc2)c2sc(C(=O)O)cc12	none
NC1C2CN(c3nc4c(cc3F)c(=O)c(C(=O)O)cn4-c3ccc(F)cc3F)CC12 (configuration not stated)	Fluor 339 460 2.1
COc1ccc(-c2cc(C(F)F)n3ncc(C(=O)N4CCN(C(=O)c5ccco5)CC4)c3n2)cc1	Fluor 339 460 2.1 (not shown: Spn DPM-DC inh)
COc1ccc(Cl)cc1NC(=O)c1ccco1	none
O=c1c[n+]([O-])c2ccccc2n1OCc1c(F)cccc1F	Spn PMK inh 12
CCOC(=O)C(CC)Sc1nc(-c2ccc(OC)cc2)nc2c1c(=O)n(C)c(=O)n2C (configuration not stated)	Fluor 339 460 5 (not shown: Spn DPM-DC inh)
CCCCc1cc2c(c(NC(C)=O)n1)c(=O)oc1ccccc12	none
CN(C)c1nc2n(c(=S)n1)CCS2	none
CC(=O)Nc1nn(C)c2nc3cc(C)ccc3cc12	none
N#Cc1c(N)n(CCCN2CCOCC2)c2nc3ccccc3nc12	Fluor 339 460 3.85 (not shown: Spn DPM-DC inh)
COc1cc(OC)c2c(C)c(Cl)c(=O)oc2c1	Fluor 339 460 3.7 (not shown: Spn DPM-DC inh)
O=c1cc(CSc2ccc(S(=O)(=O)N3CCCCC3)cn2)nc2sccn12	none
CCOC(=O)c1c(NC(=O)c2ccc(-n3cnnn3)cc2)sc2c1CCCC2	Fluor 339 460 3
CCOC(=O)C1CCCN(C(=O)c2ccc3c(c2)NC(=O)C(N2CCOCC2)S3)C1 (configuration not stated)	none
O=c1c2cc(N3CCOCC3)ccc2[nH]c(=S)n1Cc1ccccn1	Fluor 339 460 3.54, Spn DPM-DC inh active
Cc1c(C(=O)Nc2ccc(F)cc2)oc2ccc(S(=O)(=O)N3CCCC3)cc12	none
c1coc(C2Nc3cccc4cccc(c34)N2)c1	Fluor 339 460 3.83 (not shown: Spn DPM-DC inh)
COC(=O)c1ccc(Sc2ccc(C)cc2)c(N)c1	Fluor 339 460 3.08
CCOC(=O)C1=C(C)NC2=C(C(=O)CCC2)C1c1cccs1 (configuration not stated)	none
CCc1ccc2[nH]c(=O)c(CN(CCN(CC)CC)C(=O)NC3CCCCC3)cc2c1	none
CC(C)c1ccc(-c2nnn(Cc3nc4ccccc4s3)n2)cc1	none
COc1cc2nc(-c3cccs3)oc(=O)c2cc1OC	none
Cc1nnc2sc(-c3cccc4ccccc34)nn12	Fluor 339 460 2.2
COc1cc(C(=O)Nc2ccc(-c3nc4cc(C)ccc4o3)c(O)c2)cc(OC)c1OC	Fluor 339 460 4.7 (not shown: Spn DPM-DC inh)
O=C(Cn1ncc2c1-c1ccccc1OC2)N1CCN(c2ccccn2)CC1	none
CC(C)OC(=O)CCC1(C(=O)O)CCC(=O)NC1 (configuration not stated)	Spn PMK inh 25
COC(=O)C1=CN(CCCN2CCCC2=O)C=C(C(=O)OC)C1c1ccccc1C(F)(F)F	Fluor 339 460 2.2 (not shown: Spn DPM-DC inh)
c1ccc2c(c1)oc1c(N3CCN(Cc4ccc5c(c4)OCO5)CC3)ncnc12	none
COC(=O)CSc1nc(C)c(C(C)=O)cc1C#N	none
Cc1cnc(C(=O)Nc2ccccc2-c2ccc(C)o2)cn1	none
Cc1cccn2c(=O)c3cc(C#N)c(=NC(=O)c4ccc5c(c4)OCO5)n(CC(C)C)c3nc12	Fluor 339 460 2.5, Spn DPM-DC inh active
Cn1c(NC(=O)c2cccs2)c(-c2cccs2)c(=O)c2ccccc21	none
O=C(OCC(=O)N1CCN(C(=O)c2ccco2)CC1)c1cc(-c2ccc(F)cc2)nc2ccccc12	Fluor 339 460 2.1 (not shown: Spn DPM-DC inh)
Cc1cccc(N2CCN(C(=O)Cn3sc4nc(C)cc(C)c4c3=O)CC2C)c1 (configuration not stated)	none
COc1ccc(C)cc1S(=O)(=O)N(CC(=O)N1CCCC1)c1ccccc1	none
COc1ccc(-c2cc(C(F)(F)F)nc(S(=O)(=O)CCC(=O)N3CCOCC3)n2)cc1	Fluor 339 460 2.8
CCCS(=O)(=O)N1CCCC(C(=O)N2CCOCC2)C1 (configuration not stated)	none
Cc1sc2nc(SCC(=O)NCCOCCO)n(C)c(=O)c2c1C	none
COc1cc2cc(CN(CCN3CCCC3)C(=O)Nc3ccc(F)cc3)c(=O)[nH]c2cc1OC	Fluor 339 460 3.1 (no result: MK inhibit)
O=c1c2c3nc4ccccc4nc3n(Cc3ccccc3)c2ncn1Cc1ccco1	Fluor 339 460 3.3
CCCc1nc(NCc2ccco2)c(C#N)c2c1COC(C)(C)C2	none
CCOc1ccccc1NC(=O)Cn1c(C)cc(COC)c(C#N)c1=O	none
Cc1cc(NCc2ccccc2)nc(-c2ccccc2O)n1	Fluor 339 460 2.2 (not shown: Spn DPM-DC inh)
COc1ccc(-n2nnnc2SCC(=O)Nc2cccc(C)n2)cc1OC	none
O=C(COC(=O)c1cncc(Br)c1)NCCC1=CCCCC1	none
CS(=O)(=O)c1sc2nc(-c3cccs3)cc(-c3ccccc3)c2c1N	Fluor 339 460 3.77
O=C(c1coc2ccc(O)c(CN3CCOCC3)c12)C1CC1	none
Cc1ccc(-n2c(=O)c(C#N)cc3c(=O)n4ccccc4nc32)cc1	Fluor 339 460 3.3 (not shown: Spn DPM-DC inh)
CCOC(=O)c1ccccc1NC1CC(=O)N(c2ccccc2C)C1=O (configuration not stated)	Fluor 339 460 3.3 (not shown: Spn DPM-DC inh)
CCOC(=O)C(C)c1nc2ccccc2[nH]c1=O (configuration not stated)	none
O=C(CN1C(=O)c2ccccc2S1(=O)=O)N1CCc2ccccc2C1	none
O=C(c1cccnc1)N1CCc2ccccc2C1	Spn PMK inh 34
CCOC(=O)Nc1ccc2c(C)cc(=O)oc2c1	Fluor 339 460 3.67 (not shown: Spn DPM-DC inh)
O=C(CN1C(=O)C2CC=CCC2C1=O)NC1=NCCS1 (configuration not stated)	none
O=C1c2ccccc2C(=O)N1CCCc1nc2ccccc2c(=O)n1-c1cccnc1	none

Screening data deposited in PubChem by SRMLSC.
